# Bioassay records: PubChem, several laboratories
# D1 allo mod = D1 CRE-luciferase signal change, two-sided – cell-based, HEK293 D1, dopamine EC30, D1 allosteric modulator project, primary screen; dopamine EC30 potentiation; actives deviate in either direction; B-score at 10 µM; 5.9% of 58,000 active;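 active means luminescence count or its row- and column-corrected plate score outside the 99.7% band of the plate's sample wells, on either side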
# PLAP act = PLAP enzyme activators, biochemical, luminescence, HTS; Alkaline phosphatase, placental type (Homo sapiens), P05187; purified PLAP enzyme, luminescent substrate read-out; active compounds read high; activation fold at 20 µM; 1.2% of 96,000 active; AID 696, 2007; in the data active means activation fold above about 2
# Target sequence (P05187 whole entry, looked up): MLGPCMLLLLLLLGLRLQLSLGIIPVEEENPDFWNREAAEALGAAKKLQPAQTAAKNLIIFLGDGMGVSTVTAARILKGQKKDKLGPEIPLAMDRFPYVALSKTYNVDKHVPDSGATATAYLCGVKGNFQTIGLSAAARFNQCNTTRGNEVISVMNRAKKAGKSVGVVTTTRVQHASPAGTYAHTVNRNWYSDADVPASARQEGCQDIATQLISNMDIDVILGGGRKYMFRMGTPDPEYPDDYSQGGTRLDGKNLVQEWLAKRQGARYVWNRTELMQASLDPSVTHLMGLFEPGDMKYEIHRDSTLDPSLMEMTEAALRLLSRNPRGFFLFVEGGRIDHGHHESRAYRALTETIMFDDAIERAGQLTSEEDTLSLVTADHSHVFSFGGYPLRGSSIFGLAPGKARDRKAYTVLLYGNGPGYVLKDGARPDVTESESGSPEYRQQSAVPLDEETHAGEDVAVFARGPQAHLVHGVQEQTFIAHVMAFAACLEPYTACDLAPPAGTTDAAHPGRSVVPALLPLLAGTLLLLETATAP
# DAT uptake mod = changed hDAT dopamine uptake under cocaine IC80, either direction, primary screen, cocaine antagonist project, cell-based, LLC-PK1 hDAT, [14C]-dopamine uptake, MLSMR; LLC-PK1 hDAT cells, [14C]-dopamine uptake with cocaine IC80; actives deviate in either direction; Sodium-dependent dopamine transporter (Homo sapiens), Q01959; 1.3% of 110,000 active; B-score at 10 µM; AID 449768, 2010;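 active means Z score or B-score, a plate-position-corrected score, falls beyond the plate's 99.7% confidence bounds, in either direction; inactive means both scores lie inside the 99.7% bounds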
# Cav32 inh = Cav3.2 calcium influx blockers – cell-based, Fluo-4 calcium fluorescence, FDSS, MLSMR library, primary screen. Voltage-dependent T-type calcium channel subunit alpha-1H (Homo sapiens), O95180. Cav3.2-expressing cells; active compounds read low. B-score at 10 µM. 4% of 100,000 active;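 active means single-dose well whose peak fluorescence ratio is a statistical outlier from its plate by either plate-standardised score or position-corrected B-score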
# PostGolgi yeast = phenotypic screen on post-Golgi transport, primary screen; post-Golgi transport phenotypic cell assay; inhibition, % at 10 µM; 0.9% of 98,000 active;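 further: yeast cells grown in 1536-well plates; yeast grown about 18 h at 30C before absorbance read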
# PostGolgi ctrl = growth inhibition of yeast control strain, primary screen, counter-screen for post-Golgi transport modulator project; efflux-deficient yeast background strain, growth absorbance A615, 16 h; inhibition, % at 10 µM; 5% of 98,000 active
# Hits are given with their value; 0 = inactive; - = not tested or not shown. An excerpt weighted towards active compounds, which were near 12% of everything screened. Unless noted, no stated cut-off is given here; in the data, active means inhibition above about 30%; inactive means the rest.
SMILES,D1 allo mod,PLAP act,DAT uptake mod,Cav32 inh,PostGolgi yeast,PostGolgi ctrl
CCOc1cc(-c2c(C)c(C)nc(N)c2C#N)ccc1O,0,-,0,0,0,0
Cc1cc(C)n(-c2nc(NCCCO)c3c4c(sc3n2)CCCC4)n1,0,0,0,0,0,35.3
COC(=O)[C@@H](NC(=O)Nc1cccc(OC)c1)C(C)C,-,0,0,0,0,0
Cc1nn(Cc2ccc([N+](=O)[O-])cc2)c(=O)n1-c1ccccc1,-,0,0,0,0,0
O=C1CC(O)(C(F)F)Oc2ccc3ccccc3c21 (stereo not drawn),0,0,0,-,0,0
COc1cc(C(=O)NCc2cccc3ccccc23)cc(Cl)c1OC,-,0,0,0,0,39
O=C(COc1ccc(Br)cc1)N1CCN(c2ccccc2)CC1,-,0,0,-3.3,0,0
Cn1cc(Br)c(C(=O)NNC(=O)c2cccc(Br)c2)n1,-,2.3,-,-,0,0
Cc1ccc(C)c(NC(=S)NNC(=O)c2ccco2)c1,-,2.5,0,0,0,0
COc1cccc(Oc2cn[nH]c2-c2ccc(OC)cc2O)c1,-,2.2,0,-4.9,94.2,92.0
CS(=O)(=O)N(CC(=O)NCc1ccccn1)Cc1ccc(Cl)cc1,0,-,0,0,0,0
CCN(C(=O)Cc1c(C(=O)O)[nH]c2ccccc12)c1cc(OC)ccc1OC,0,0,0,-,0,0
O=C(Cn1ncc2c1-c1ccccc1OC2)Nc1cccc(Cl)c1,-,0,0,-5,0,0
CCc1nn(CC(=O)NCCCN(CC)Cc2ccccc2)c(=O)c2cc3sccc3n12,-4.6,0,0,0,0,0
Cc1cc(C)n(CCOc2ccc(Cl)cc2Cl)n1,0,0,0,0,0,35
CCOc1cc(/C=C2\SC(=S)N(Nc3ccccc3)C2=O)ccc1O,-,0,-,-,0,61
O=C(CSc1nnc(C2CC2)n1Cc1ccccc1)c1ccc(S(=O)(=O)N2CCOCC2)cc1,0,0,0,0,0,0
COc1ccc(Cl)c(NCCC(=O)O)c1,0,-,0,0,0,0
COc1ccc(C(=O)Nc2nnc(-c3ccccc3)o2)cc1OC,0,2.1,0,0,0,0
COc1cccc(CN2C[C@]34C=C[C@@H](C[C@@H]3S2(=O)=O)O4)c1,-,-,0,0,-,-
COc1cccc(OCC(O)CN(CCO)Cc2ccccc2)c1 (stereo not drawn),0,0,0,0,0,0
Clc1ccccc1CNc1ncnc2nc[nH]c12,0,0,0,0,0,0
CCOC(=O)N1CCC(N(C(=O)Nc2ccc(Cl)c(Cl)c2)C(C)CC)CC1 (stereo not drawn),0,0,0,0,0,39
CC(C)C(=O)N1CCC(CN=CC2=C(O)CC(C)(C)CC2=O)CC1,-,-,0,0,-,-
CCCCOc1ccc(-c2cc(C(=O)NNC(=S)NCC)c3ccccc3n2)cc1,-,0,0,0,0,0
SMILES,D1 allo mod,PLAP act,DAT uptake mod,Cav32 inh,PostGolgi yeast,PostGolgi ctrl
CC1CC(C)CN(c2ncc3c(n2)CC(c2ccccc2)CC3=O)C1 (stereo not drawn),0,0,0,0,0,50
C=CCc1cccc(CNc2c(C)n(C)n(-c3ccccc3)c2=O)c1O,0,0,0,-4,0,0
CC(C)Cn1c(N)c(C(=O)NCCN2CCOCC2)c2nc3ccccc3nc21,0,0,0,0,0,0
Cc1ccc(NCc2nnc(SCC(=O)NCc3ccco3)n2CC2CCCO2)cc1Cl (stereo not drawn),0,0,0,0,0,0
CCOC(=O)C(C(=O)OCC)c1cc(Br)c2noc3c2c1C(=O)c1ccccc1-3,0,0,0,-5.5,0,0
O=C(Nc1ccc2c(c1)OCCO2)c1cc2sccc2n1Cc1ccccc1,-,0,0,-5.6,0,0
CCOc1ccccc1-n1c(SCC(=O)NC(C)CC)nnc1-c1ccoc1C (stereo not drawn),0,0,0,0,0,0
CCC(=O)c1ccc(OCC(O)CN(CCc2ccccc2)Cc2ccccc2)cc1 (stereo not drawn),-,0,0,0,0,52
COC(=O)c1ccc(NS(=O)(=O)c2ccc(OC)cc2)cc1,0,0,0,0,0,0
CN(C)CCNC=C(C(=O)Nc1ccc(Cl)cc1Cl)C(=O)Nc1ccc(Cl)cc1Cl,-,0,0,0,40,99
COC(=O)c1cccc(COC(=O)c2ccccc2NC(=O)c2ccco2)c1,0,0,0,0,0,0
NS(=O)(=O)c1ccc(Cc2ncc(C(F)(F)F)cc2Cl)s1,-,0,0,0,0,0
CCOc1ccccc1N1CCN(C(=O)c2cc(C)oc2C)CC1,0,0,0,0,0,0
CCOc1ccccc1NC(=O)CSc1nnnn1Cc1ccccc1,0,0,0,0,0,0
COc1cc(C2c3c(oc4c(C)cc(C)cc4c3=O)C(=O)N2Cc2cccnc2)ccc1O (stereo not drawn),11.5,-,0,0,-,-
CCN(CC)Cc1nc2c(c(=O)[nH]1)C1(CCCCC1)Cc1ccccc1-2,0,0,0,0,0,32
O=C(CN1CCN(c2ncc(C(F)(F)F)cc2Cl)CC1)NCCNc1ncc(C(F)(F)F)cc1Cl,-,0,0,0,0,85
O=C1CC(O)(C(F)(F)F)Oc2c1ccc1ccccc21 (stereo not drawn),0,0,-3.5,-4.25,0,36.8
CN1C(=O)C(O)(c2sc(N)nc2-c2ccccc2)c2ccccc21 (stereo not drawn),0,0,0,0,0,0
O=C(NCCCN1CCOCC1)C(C(=O)c1ccccc1)n1ccccc1=O (stereo not drawn),0,0,0,0,0,0
Cc1ccccc1Sc1c(C#N)c(-c2ccccc2)nn1C,-,0,0,0,0,0
CCCCCNC(CC(=O)Nc1ccc(OC)cc1)C(=O)O (stereo not drawn),0,-,-,-,-,-
Cc1c(C(c2ccc([N+](=O)[O-])cc2)c2c(C)n(C)n(-c3ccccc3)c2=O)c(=O)n(-c2ccccc2)n1C,-,0,0,0,0,0
Cc1cc(C)n(C(=O)COc2ccc(Cl)cc2Cl)n1,-,-,0,0,-,-
COc1ccc(-c2nc(N3CCOCC3)nc3nn4c(C)c(CCC(=O)O)c(C)nc4c23)cc1,0,-,-,-,-,-
SMILES,D1 allo mod,PLAP act,DAT uptake mod,Cav32 inh,PostGolgi yeast,PostGolgi ctrl
O=C(NCc1ccccc1)c1onc(CSc2ccc(F)c(F)c2)c1C(=O)NCc1ccccc1,-,-,0,0,-,-
COc1cc(C)nc2nc(SCc3ccccc3)nn12,-,0,0,0,0,0
C/C(N)=C(/C#N)C(=O)CSc1nnc(Nc2c(C)cccc2C)s1,0,0,0,0,0,0
CCOC(=O)C1Cn2c(nc3c(c2=O)C(C)(C)Cc2ccccc2-3)S1 (stereo not drawn),0,0,0,-6.4,0,32
COc1ccc(-c2nnn(CC(=O)N(Cc3ccccc3Cl)C(C(=O)NCC3CCCO3)c3ccco3)n2)cc1 (stereo not drawn),-,0,0,0,0,0
CCOC(=O)c1c(C(F)(F)C(F)(F)C(F)(F)C(F)(F)F)n[nH]c1C,-,0,0,0,0,0
CN(C)CCNc1ncnc2c1cnn2-c1ccc(Cl)cc1,-4.7,0,0,0,0,0
